Records with an inconclusive call do not appear. Where a call stands in place of a potency, no number is given. Calls of active or inactive are those of the source. Unless noted, the call rests on the fitted dose curve; in most records, active means well fitted curve in the direction sought with a large enough effect in the repeat runs; inconclusive means weak or mixed curves; inactive means no such curve, though single readings can be large; an effect the other way counts as inactive or inconclusive.
Tests used:
[1] = qHTS assay to identify small molecule that activate the aryl hydrocarbon receptor (AhR) signaling pathway - cell viability counter screen (AID 743086);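 further: HepG2 liver cells carrying the AhR DRE luciferase reporter; series mostly up to about 70 µM; nearly all actives have a fitted effect of over 45% in size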
Method in brief: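 Cytotoxicity counter screen: CellTiter-Fluor signal (30 min, 37 C) in 4000 HepG2 cells/well carrying the DRE-luciferase reporter, following 24 h compound exposure at 37 C.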

[2] = molecular target: Peroxisome proliferator-activated receptor gamma (Homo sapiens) (UniProt P37231); test: qHTS assay to identify small molecule agonists of the peroxisome proliferator-activated receptor gamma (PPARg) signaling pathway (AID 743094; active means well fitted activation curve with a large enough effect in the signal ratio in the repeat runs, not every such curve was filed as active; the % refers to the signal ratio)
Peroxisome proliferator-activated receptor gamma (Homo sapiens), sequence (P37231 whole entry, looked up): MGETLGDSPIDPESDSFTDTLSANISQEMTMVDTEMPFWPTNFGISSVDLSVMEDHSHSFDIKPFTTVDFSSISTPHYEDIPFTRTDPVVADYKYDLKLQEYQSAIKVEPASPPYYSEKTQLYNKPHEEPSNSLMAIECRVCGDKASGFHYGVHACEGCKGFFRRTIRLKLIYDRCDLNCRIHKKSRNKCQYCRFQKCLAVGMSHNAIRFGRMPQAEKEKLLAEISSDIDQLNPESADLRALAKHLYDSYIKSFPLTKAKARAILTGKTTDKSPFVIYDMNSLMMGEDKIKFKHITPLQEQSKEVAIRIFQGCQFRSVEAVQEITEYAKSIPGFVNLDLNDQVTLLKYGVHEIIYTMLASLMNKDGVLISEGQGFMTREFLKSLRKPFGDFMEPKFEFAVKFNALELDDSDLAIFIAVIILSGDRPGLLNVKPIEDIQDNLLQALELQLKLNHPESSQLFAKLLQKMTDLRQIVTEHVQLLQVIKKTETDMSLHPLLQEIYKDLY
Method in brief: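 GeneBLAzer PPARg UAS-bla HEK293H cells carrying a stably integrated beta-lactamase reporter were pre-incubated 5 h at 37C, then exposed to compounds in DMSO for 17 h at 37C; LiveBLAzer B/G FRET substrate was added for 1 h at room temperature and fluorescence read.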

[3] = molecular target: Peroxisome proliferator-activated receptor gamma (Homo sapiens) (UniProt P37231); test: qHTS assay to identify small molecule antagonists of the peroxisome proliferator-activated receptor gamma (PPARg) signaling pathway (AID 743191; calls by dose curve; further: nearly all actives have a fitted effect of over 30% in size; further: potency means the concentration at half of the fitted maximal effect)
Method in brief: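 Beta-lactamase reporter under UAS control in HEK293H PPARg-bla cells; compound treatment 17 h at 37C. Read-out: fluorescence intensity after 1 h room-temperature incubation with LiveBLAzer B/G FRET substrate.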

[4] = qHTS assay for small molecule activators of the heat shock response signaling pathway (AID 743210; active means well fitted activation curve with a large enough effect in the signal ratio in the repeat runs, with a control signal flat, not every such curve was filed as active; the % refers to the signal ratio; further: potency means the concentration at half of the fitted maximal effect;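 on activation: HeLa cells with beta-lactamase reporter driven by heat shock elements; series mostly up to about 63 µM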)
Method in brief: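 In HSE-bla HeLa cells, 5 h compound incubation (37 C) precedes addition of LiveBLAzer B/G substrate; after 2.5 h at room temperature, fluorescence intensity indicates reporter induction.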

[5] = qHTS assay to identify small molecule agonists of the peroxisome proliferator-activated receptor delta (PPARd) signaling pathway - cell viability counter screen (AID 743211); further: nearly all actives have a fitted effect of over 55% in size; further: potency means the concentration at half of the fitted maximal effect
Method in brief: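 Tox21 library compounds, delivered in DMSO, were incubated 17 h with PPARd-bla HEK293H cells; cytotoxicity was taken from CellTiter-Glo luminescence read 30 min after reagent addition.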

[6] = molecular target: Peroxisome proliferator-activated receptor delta (Homo sapiens) (UniProt Q03181); test: qHTS assay to identify small molecule agonists of the peroxisome proliferator-activated receptor delta (PPARd) signaling pathway (AID 743212; calls by dose curve)
Peroxisome proliferator-activated receptor delta (Homo sapiens), sequence (Q03181 whole entry, looked up): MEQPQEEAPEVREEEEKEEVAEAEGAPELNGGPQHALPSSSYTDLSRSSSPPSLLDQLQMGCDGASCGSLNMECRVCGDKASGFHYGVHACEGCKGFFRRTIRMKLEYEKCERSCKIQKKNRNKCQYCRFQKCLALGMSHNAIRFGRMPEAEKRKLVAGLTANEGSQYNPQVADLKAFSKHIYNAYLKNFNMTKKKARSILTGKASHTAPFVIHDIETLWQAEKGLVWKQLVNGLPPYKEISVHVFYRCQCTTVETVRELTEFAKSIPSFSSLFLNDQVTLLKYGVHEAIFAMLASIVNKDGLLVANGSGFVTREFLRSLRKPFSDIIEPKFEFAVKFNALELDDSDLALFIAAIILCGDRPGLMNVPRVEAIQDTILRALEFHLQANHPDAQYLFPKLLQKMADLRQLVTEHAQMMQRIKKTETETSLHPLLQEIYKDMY
Method in brief: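 HEK293H UAS-bla reporter cells, human PPARd system; compounds delivered in DMSO after 5 h plating, then at 37 C. Beta-lactamase FRET read, 2 h RT substrate step.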

[7] = qHTS assay to identify small molecule antagonists of the peroxisome proliferator-activated receptor delta (PPARd) signaling pathway - cell viability counter screen (AID 743213); further: nearly all actives have a fitted effect of over 50% in size; further: potency means the concentration at half of the fitted maximal effect
Method in brief: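 Cytotoxicity counter screen: CellTiter-Glo luminescence read 30 min after addition, in the same wells as the reporter assay. There, PPARd UAS-bla HEK293H cells (3000/well) were treated 17 h at 37 C with compound and 300 nM L165041.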

[8] = qHTS assay to identify small molecule agonists of the farnesoid-X-receptor (FXR) signaling pathway - cell viability counter screen (AID 743218); further: nearly all actives have a fitted effect of over 45% in size; further: potency means the concentration at half of the fitted maximal effect
Method in brief: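 FXR-UAS-bla HEK 293T cells, plated 5 h at 37 C, were exposed to compounds for 16 h at 37 C. CellTiter-Glo was then added to the same wells as the bla readout; luminescence read after 30 min at room temperature.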

[9] = qHTS assay to identify small molecule antagonists of the farnesoid-X-receptor (FXR) signaling pathway - cell viability counter screen (AID 743221; active means well fitted cell-killing curve with a large enough effect in the repeat runs, not every such curve was filed as active; further: nearly all actives have a fitted effect of over 50% in size)
Method in brief: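 Cytotoxicity is taken from ATP luminescence (CellTiter-Glo, 30 min, room temperature) in FXR-bla HEK 293T cells previously incubated 16 h at 37 C with compound and chenodeoxycholic acid at 50 uM final.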

[10] = molecular target: Vitamin D3 receptor (Homo sapiens) (UniProt P11473); test: qHTS assay to identify small molecule agonists of the vitamin D receptor (VDR) signaling pathway (AID 743222; calls by dose curve)
Vitamin D3 receptor (Homo sapiens), sequence (P11473 whole entry, looked up): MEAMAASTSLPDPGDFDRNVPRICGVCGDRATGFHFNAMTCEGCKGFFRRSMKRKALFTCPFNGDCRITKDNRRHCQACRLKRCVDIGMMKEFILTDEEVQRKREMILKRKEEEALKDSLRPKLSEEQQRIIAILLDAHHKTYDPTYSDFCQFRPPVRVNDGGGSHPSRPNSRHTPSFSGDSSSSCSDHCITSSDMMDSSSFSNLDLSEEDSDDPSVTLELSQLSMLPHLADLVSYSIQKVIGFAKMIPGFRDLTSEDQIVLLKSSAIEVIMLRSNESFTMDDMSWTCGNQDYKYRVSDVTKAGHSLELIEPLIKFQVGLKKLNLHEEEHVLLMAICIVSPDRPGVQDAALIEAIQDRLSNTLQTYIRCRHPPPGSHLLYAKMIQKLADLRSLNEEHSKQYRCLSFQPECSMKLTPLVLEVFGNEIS
Method in brief: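 VDR-bla cells were plated 4 h at 37C/5% CO2, then exposed to compounds in DMSO for 16 h. After LiveBLAzer B/G FRET substrate addition and 2 h at room temperature, beta-lactamase reporter fluorescence was read.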

[11] = qHTS assay to identify small molecule agonists of the vitamin D receptor (VDR) signaling pathway - cell viability counter screen (AID 743224); further: series mostly up to about 63 µM; nearly all actives have a fitted effect of over 50% in size
Method in brief: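 VDR-bla cells were preincubated 4 h at 37C/5% CO2, then exposed to compounds for 16 h. After the 2 h room-temperature bla FRET read, CellTiter-Glo was added to the same wells and luminescence read after 30 min.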

[12] = qHTS assay to identify small molecule antagonists of the peroxisome proliferator-activated receptor gamma (PPARg) signaling pathway - cell viability counter screen (AID 743194); further: nearly all actives have a fitted effect of over 55% in size
Method in brief: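 Viability was measured as CellTiter-Glo luminescence in GeneBLAzer PPARg UAS-bla HEK293H cells. These cells had been exposed 17 h at 37 C to compounds together with rosiglitazone at 50 nM final, with the beta-lactamase readout taken in the same wells.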

[13] = qHTS assay for small molecule agonists of the antioxidant response element (ARE) signaling pathway - cell viability counter screen (AID 743203; calls by dose curve; further: nearly all actives have a fitted effect of over 55% in size; further: potency means the concentration at half of the fitted maximal effect)
Method in brief: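 CellSensor ARE-bla HepG2 cells, 2,000 per well, rested 5 hrs at 37C/5% CO2, then exposed to compound in DMSO for 16 hrs; viability read as CellTiter-Glo luminescence after 30 min at room temperature, in the reporter wells.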

[14] = qHTS assay for small molecule activators of the heat shock response signaling pathway - cell viability counter screen (AID 743209); further: nearly all actives have a fitted effect of over 50% in size
Method in brief: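 CellSensor HSE-bla HeLa cells, plated overnight at 37 C/5% CO2, were exposed to compounds in DMSO for 5 h at 37 C. Viability was then read in the same wells by CellTiter-Glo luminescence after 30 min at room temperature.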

[15] = molecular target: Peroxisome proliferator-activated receptor delta (Homo sapiens) (UniProt Q03181); test: qHTS assay to identify small molecule antagonists of the peroxisome proliferator-activated receptor delta (PPARd) signaling pathway (AID 743215; active means well fitted inhibition curve with a large enough effect in the signal ratio in the repeat runs, not every such curve was filed as active; the % refers to the signal ratio;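 further: cells stimulated with agonist L165041 at 300 nM final during compound exposure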; further: potency means the concentration at half of the fitted maximal effect)
Method in brief: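 PPARd UAS-bla HEK293H cells were pre-incubated 5 h at 37 C, then given test compounds in DMSO plus agonist L165041 (300 nM final). After 17 h at 37 C, beta-lactamase FRET substrate was added; fluorescence read after 2 h at room temperature.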

[16] = molecular target: Vitamin D3 receptor (Homo sapiens) (UniProt P11473); test: qHTS assay to identify small molecule antagonists of the vitamin D receptor (VDR) signaling pathway (AID 743223; active means well fitted inhibition curve with a large enough effect in the signal ratio in the repeat runs, not every such curve was filed as active; the % refers to the signal ratio)
Method in brief: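 Quantitative HTS in VDR-bla reporter cells stimulated with 1alpha,25-dihydroxyvitamin D3, 3 nM final. Compound exposure 16 h, 37C, 5% CO2. Read-out: beta-lactamase FRET substrate fluorescence, 2 h RT.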

[17] = qHTS assay for small molecule agonists of the antioxidant response element (ARE) signaling pathway (AID 743202; active means well fitted activation curve with a large enough effect in the signal ratio in the repeat runs, not every such curve was filed as active; the % refers to the signal ratio)
Method in brief: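 An ARE-responsive beta-lactamase gene stably integrated in HepG2 cells serves as reporter. After 5 h plating and 16 h compound incubation at 37 C, fluorescence of the B/G FRET substrate was measured.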

[18] = molecular target: Bile acid receptor (Homo sapiens) (UniProt Q96RI1); test: qHTS assay to identify small molecule antagonists of the farnesoid-X-receptor (FXR) signaling pathway (AID 743217; active means well fitted inhibition curve with a large enough effect in the signal ratio in the repeat runs, not every such curve was filed as active; the % refers to the signal ratio)
Bile acid receptor (Homo sapiens), sequence (Q96RI1 whole entry, looked up): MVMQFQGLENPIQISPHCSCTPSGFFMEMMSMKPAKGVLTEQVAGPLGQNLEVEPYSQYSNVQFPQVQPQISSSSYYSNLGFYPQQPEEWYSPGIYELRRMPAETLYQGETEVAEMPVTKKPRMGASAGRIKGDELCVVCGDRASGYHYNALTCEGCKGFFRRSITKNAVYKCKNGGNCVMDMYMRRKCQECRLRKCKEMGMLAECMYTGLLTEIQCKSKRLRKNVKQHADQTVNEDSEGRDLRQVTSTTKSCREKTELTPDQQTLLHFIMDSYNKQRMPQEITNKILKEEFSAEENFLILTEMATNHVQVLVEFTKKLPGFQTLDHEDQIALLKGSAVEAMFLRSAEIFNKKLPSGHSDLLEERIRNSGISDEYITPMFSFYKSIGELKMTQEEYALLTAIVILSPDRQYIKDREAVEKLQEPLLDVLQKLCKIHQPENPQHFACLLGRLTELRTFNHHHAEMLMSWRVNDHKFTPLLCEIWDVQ
Method in brief: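 FXR-UAS-bla HEK 293T cells pre-incubated 5 h at 37 °C, then exposed to compounds with chenodeoxycholic acid (50 uM final) for 16 h at 37 °C. Beta-lactamase reporter read by LiveBLAzer B/G FRET substrate fluorescence after 2 h at room temperature.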

[19] = molecular target: Bile acid receptor (Homo sapiens) (UniProt Q96RI1); test: qHTS assay to identify small molecule agonists of the farnesoid-X-receptor (FXR) signaling pathway (AID 743220; active means well fitted activation curve with a large enough effect in the signal ratio in the repeat runs, not every such curve was filed as active; the % refers to the signal ratio)
Method in brief: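 Beta-lactamase reporter under UAS control in GeneBLAzer FXR HEK 293T cells (5000/well) measured with LiveBLAzer FRET substrate after 2 h at room temperature. Compound exposure lasted 16 h at 37C.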

| SMILES | Potency [1] | Potency [2] | Potency [3] | Potency [4] | Potency [5] | Potency [6] | Potency [7] | Potency [8] | Potency [9] | outcome [10] | Potency [11] | Potency [12] | Potency [13] | Potency [14] | Potency [15] | outcome [16] | Potency [17] | Potency [18] | Potency [19] |
| --- | --- | --- | --- | --- | --- | --- | --- | --- | --- | --- | --- | --- | --- | --- | --- | --- | --- | --- | --- |
| O=Cc1c(Cl)cccc1Cl | inactive | inactive | inactive | inactive | inactive | inactive | inactive | inactive | inactive | inactive | inactive | – | – | – | – | – | – | – | – |
| CC(C)CCCCCOC(=O)CCCCC(=O)OCCCCCC(C)C | inactive | inactive | inactive | inactive | – | inactive | inactive | inactive | inactive | inactive | inactive | inactive | inactive | inactive | inactive | inactive | – | – | – |
| CCOC(=O)C(C)Oc1ccc(Oc2nc3ccc(Cl)cc3o2)cc1 (centres undefined) | inactive | inactive | – | inactive | inactive | inactive | inactive | inactive | inactive | inactive | – | inactive | inactive | inactive | inactive | – | – | – | – |
| CCCCN(CCCC)C(=S)SSC(=S)N(CCCC)CCCC | inactive | – | 24.3 µM (active) | 1.37 µM (active) | inactive | inactive | – | – | inactive | – | – | inactive | – | inactive | 21.7 µM (active) | inactive | – | – | – |
| CC1=C(/C=C/C(C)=C\C=C\C(C)=C\C(=O)O)C(C)(C)CCC1 | inactive | – | inactive | inactive | inactive | – | inactive | inactive | inactive | inactive | inactive | inactive | inactive | – | – | – | – | – | – |
| COCCOC | inactive | – | – | inactive | inactive | – | inactive | inactive | inactive | inactive | inactive | inactive | inactive | inactive | – | – | inactive | inactive | – |
| COC(=O)c1cc(S(N)(=O)=O)ccc1OC | – | – | inactive | inactive | inactive | – | inactive | inactive | inactive | inactive | inactive | inactive | inactive | inactive | – | – | inactive | inactive | inactive |
| CN1CCN(CCCN2c3ccccc3Sc3ccc(S(=O)(=O)N(C)C)cc32)CC1 | inactive | – | – | inactive | 26.6 µM (active) | – | 26.6 µM (active) | 29.8 µM (active) | – | – | – | – | 26.6 µM (active) | – | – | – | – | – | – |
| Cn1c(=O)c2c(ncn2CC(=O)O)n(C)c1=O | – | – | inactive | – | inactive | – | inactive | inactive | inactive | inactive | inactive | inactive | inactive | inactive | – | – | inactive | – | – |
| CCCCC(CC)CNCC(CC)CCCC (centres undefined) | inactive | – | – | inactive | inactive | inactive | inactive | inactive | inactive | inactive | inactive | inactive | inactive | inactive | – | inactive | inactive | inactive | inactive |
| CC(C)(CCl)c1ccccc1 | inactive | – | – | – | inactive | inactive | inactive | inactive | inactive | inactive | – | inactive | inactive | inactive | inactive | inactive | inactive | inactive | – |

Source: PubChem BioAssay (Tox21)
